The source of these data is PubChem BioAssay AID602447 (National Center for Advancing Translational Sciences (NCATS), 2012).

The structures appear in SMILES notation. Results filed as inconclusive are left out. Active and inactive are the calls of the source. No rule for the calls is given here.

Sequence of Beta-2 adrenergic receptor (Homo sapiens) (P07550 whole entry, looked up): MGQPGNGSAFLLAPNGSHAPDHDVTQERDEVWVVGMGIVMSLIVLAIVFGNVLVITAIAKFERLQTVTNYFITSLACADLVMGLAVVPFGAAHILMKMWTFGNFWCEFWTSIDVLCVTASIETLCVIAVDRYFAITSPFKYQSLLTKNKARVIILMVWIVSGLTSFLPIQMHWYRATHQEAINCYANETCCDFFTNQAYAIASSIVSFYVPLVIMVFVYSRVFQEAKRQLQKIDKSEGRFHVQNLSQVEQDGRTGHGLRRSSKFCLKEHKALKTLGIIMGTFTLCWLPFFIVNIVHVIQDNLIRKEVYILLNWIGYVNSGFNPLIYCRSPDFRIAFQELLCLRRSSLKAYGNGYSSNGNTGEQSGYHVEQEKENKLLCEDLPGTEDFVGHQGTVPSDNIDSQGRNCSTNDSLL

This test addresses Beta-2 adrenergic receptor (Homo sapiens) (UniProt P07550). Put plainly: qHTS for antagonists of the Thyroid Stimulation Hormone Receptor: Hit Validation with Beta-2 Adrenergic Receptor. The following applies: B2AR-expressing cells, cAMP HTRF, antagonist counterscreen; hits give high values. An excerpt:
The thyroid-stimulating hormone receptor (TSHR) is a member of the 7 trans-membrane-spanning receptor (7TMR) family of cell surface receptors. TSHR-mediated hyperthyroidism is important in thyroid pathology. The development of small molecule antagonists of TSHR may lead to therapeutic approaches for TSHR-mediated hyperthyroidism caused by constitutively activating mutations or stimulating auto-antibodies associated with Graves' disease. Graves' disease is the leading cause of hyperthyroidism and is caused by autoantibodies that stimulate TSHR (TsAbs) causing thyroid growth and unregulated overproduction of thyroid hormones and existing treatments have liabilities (agranulocytosis). In addition, TSHRs are known to be expressed in multiple extrathyroidal tissues including bone, brain, kidney, testis, fat and cells of the immune system but the role of the TSHR in these tissues is not clear. Therefore, TSHR antagonists/inverse agonists could be used as probes of extrathyroidal TSHR function. Finally, TSHR inverse agonists, which are a subclass of antagonists that inhibit agonist-independent (or basal or constitutive) TSHR signaling, could be used to inhibit TSH-independent signaling in patients with recurrent or metastatic thyroid cancer who are receiving thyroid hormone to suppress TSH. In collaboration between scientist from the NCGC and the NIDDK, a miniaturized HTRF high-throughput screen was developed. It's a cell based assay, where an anti cAMP antibody contains a fluorescent cryptate tag (excitation 337 nm; emission 620 nm) and the acceptor is cAMP-d2 (excitation 620 nm; emission 665 nm). When antibody and cAMP-d2 interact and are excited by a 337 nm light, a FRET occurs resulting in emission at 665 nm. The assay is competition between cAMP-d2 and cAMP (from the cell lysate). The homogeneous protocol allows for one step dispense after stimulation that is automation friendly. This is a hit validation assay in a counterscreen using beta-2 adrenergic receptor, a closely related hormone receptor NIH Chemical Genomics Center [NCGC] NIH Molecular Libraries Probe Centers Network [MLPCN] Grant: MH090855 Assay Provider: Marvin Gershengorn, NIDDK
An anti cAMP antibody contains a fluorescent cryptate tag (excitation 337 nm; emission 620 nm) and the acceptor is cAMP-d2 (excitation 620 nm; emission 665 nm). When antibody and cAMP-d2 interact and are excited by a 337 nm light, a FRET occurs resulting in emission at 665 nm. The assay is competition between cAMP-d2 and cAMP (from the cell lysate). The homogeneous protocol allows for one step dispense after stimulation that is automation friendly.
Background: Quantitative high-throughput screening tests each substance at several concentrations.
Take `O=C(COc1cccc2ccccc12)Nc1ccc(Cl)cc1C(=O)O`: the max inhibition is 85.8% (active). The value for `O=C1/C(=C\c2cc([N+](=O)[O-])ccc2O)SC(=S)N1Cc1ccc(Cl)cc1` was 90.7% (active); that for `O=C(Nc1nc(-c2ccccc2)cs1)c1ccccc1NS(=O)(=O)c1ccc(F)cc1` was 96% (active); that for `O=C1NC(=S)S/C1=C\c1ccc(SCc2ccccc2)o1` was 92.6% (active).

In the case of `O=S(=O)(Nc1cc(Cl)ccc1-n1cncn1)c1cc(Br)ccc1Br`, the max inhibition is 72.6% (active).

Turning to `COc1ccc(-c2csc(/C(C#N)=C\c3ccc(O)c([N+](=O)[O-])c3)n2)cc1OC`, the max inhibition was 94.4% (active). In the case of `O=c1cc(C(F)(F)F)[nH]c2c(C(F)(F)F)cccc12`, the max inhibition is 88.6% (active). In the case of `CCn1nc([N+](=O)[O-])c(C(C#N)c2nc3cc(C(F)(F)F)ccc3s2)c(Cl)c1=O` (centres undefined), the max inhibition is 94.3% (active). As for `CC(=O)Oc1c(C)cc(Cl)cc1C(=O)Nc1ccc([N+](=O)[O-])cc1Cl`, the figure is 82.9% (active). In the case of `Oc1c(Cl)cc(Cl)c(Cl)c1Cc1c(O)c(Cl)cc(Cl)c1Cl`, the max inhibition was 96.4% (active).

As to `Cc1ccc(-n2[nH]c(C)c(/C=N/Nc3ccc([N+](=O)[O-])cc3[N+](=O)[O-])c2=O)cc1C`, the max inhibition was 88.7% (active). As for `O=C(Nc1ccc(Oc2ccc(Cl)cc2)c(Cl)c1)c1cc(I)cc(I)c1O`, the figure is 91.3% (active); as for `COc1ccc(OCC(=O)NC(=S)Nc2ccc(N3CCOCC3)c(Cl)c2)cc1`, 89.7% (active); as for `CCSC1=NSC2=NC(=O)/C(=C\c3coc4ccccc4c3=O)C(=N)N12`, 96.6% (active).
